The text below walks through data of PubChem BioAssay (Tox21).

“And” between values parts separate entries of the source, which are not always exact repeats. Equal entries are not always repeated. The source made the active and inactive calls. The call rests on the fitted dose curve.
On the % scale 0 is the no-effect control and ±100 the full control effect.

Sequence of Thyrotropin-releasing hormone receptor (Homo sapiens) (P34981 whole entry, looked up): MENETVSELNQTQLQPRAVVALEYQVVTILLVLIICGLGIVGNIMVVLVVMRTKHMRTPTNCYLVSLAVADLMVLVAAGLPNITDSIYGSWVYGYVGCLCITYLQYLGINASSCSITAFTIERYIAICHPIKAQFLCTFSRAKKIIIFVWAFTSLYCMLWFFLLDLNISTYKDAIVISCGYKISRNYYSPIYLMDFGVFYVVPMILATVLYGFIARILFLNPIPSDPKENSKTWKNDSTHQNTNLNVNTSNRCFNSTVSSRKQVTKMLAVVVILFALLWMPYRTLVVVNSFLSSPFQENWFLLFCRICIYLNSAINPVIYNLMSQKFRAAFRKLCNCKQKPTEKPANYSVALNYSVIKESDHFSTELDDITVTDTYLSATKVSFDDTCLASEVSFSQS

For this assay, the target named is Thyrotropin-releasing hormone receptor (Homo sapiens) (UniProt P34981). The assay is described as follows: qHTS assay to identify small molecule agonists of the thyrotropin-releasing hormone receptor (TRHR) signaling pathway (AID 1346891).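 Further: HEK293 cells expressing TRHR with calcium dye readout.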 The note with it: TRHR-HEK293 calcium fluorescence, agonist mode; series mostly up to 57.6 µM; activation: at the top concentration. The source says:
National Center for Advancing Translational Sciences [NCATS] NIH Chemical Genomics Center [NCGC] U.S. Environmental Protection Agency [EPA] National Institutes of Environmental Health Sciences [NIEHS] National Toxicology Program [NTP] Assay overview: Thyrotropin-releasing hormone (TRH) receptor (TRHR) is a G-protein-coupled receptor which binds the tripeptide thyrotropin releasing hormone. TRHR is found in the brain and, when bound by TRH, acts (through phospholipase C) to increase intracellular inositol trisphosphate. It plays a crucial role in the anterior pituitary where it controls the synthesis and secretion of thyroid stimulating hormone and prolactin. The TRHR-Hek293 assay is a cell-based assay, and it has the potential to screen G protein-coupled receptors. A compound/drug can either activate (agonist) or suppress (antagonist) GPCRs that can be monitored by levels of intracellular calcium. Using this assay, the Tox21 10K compound library was screened to identify potential TRHR agonists.
Assay Protocol Summary: The TRHR-Hek293 cells were dispensed at 1500cells/4uL/well in 1536-well black-clear bottom plates using a Multidrop dispenser. After the assay plates were incubated at a 37 C/5% CO2 incubator for 18 hours, 4 uL of Dye-Loading Solution was added to each well. The plates were incubated at 37 C for 2 hours. For agonist mode, 23 nL of compounds dissolved in DMSO, positive controls or DMSO only was transferred to the assay plate by a pin tool. The fluorescence intensity in the plates was measured using FDSS 7000EX kinetic plate reader for 3 min at 1 sec intervals. Each test compound was measured at 15 concentrations and in triplicates.
Background: Quantitative high-throughput screening tests each substance at several concentrations.
For `CC(=O)CC(=O)Nc1ccccc1C`, the outcome was inactive.
The same measure, in the same setting: the result for `COS(C)(=O)=O` reads “inactive”.
Still for that read-out and setting: the result for `CC1CCC(C(C)C)C(O)C1` (stereo not given) reads “inactive”.
Turning to `C#CCN(C)Cc1ccccc1`, the result was inactive.
Consider `CCCCCC(N)=O`, for which the result was inactive.
Turning to `C=C(C)C(=O)O[C@H]1C[C@@H]2CC[C@@]1(C)C2(C)C`, the result was inactive.
With `Cc1ccc(S(N)(=O)=O)cc1`, the “activation” value is -0.585% (inactive).
Turning to `OCc1cccnc1`, the outcome was inactive.
As to `CN(C)CCC(c1ccc(Cl)cc1)c1ccccn1` (stereo not given), the outcome was inactive.
On the same count and under the same terms, the result for `Oc1cccc2ccccc12` reads “inactive”; that for `CC1CCC2CC1C2(C)C` (stereo not given), “inactive”.
As to `OCCOCCN1CCN(C2=Nc3ccccc3Sc3ccccc32)CC1`, the result was inactive.
Regarding `COc1ccc(Cl)cc1C(=O)NCCc1ccc(S(=O)(=O)NC(=O)NC2CCCCC2)cc1`, the result was inactive.
Still for that read-out and setting: the result for `CCCCCCCCCCCCc1ccccc1` reads “inactive”; that for `Cc1occc(=O)c1O`, “inactive”; that for `OCCOCCOCCO`, “inactive”.
Turning to `Nc1cc([N+](=O)[O-])ccc1O`, the result was inactive.
Same read-out and setting: the result for `CN(C)CCC(c1ccccc1)c1ccccn1` (stereo not given) reads “inactive”.
With `COc1cc(Cc2cnc(N)nc2N)cc(OC)c1OC`, the outcome was inactive.
On to `O=C(Oc1ccccc1)c1ccccc1`, for which the outcome was inactive.
On the same count and under the same terms, the result for `Nc1ccccc1[N+](=O)[O-]` reads “inactive”; that for `CCCCC(CC)COC(=O)CCCCC(=O)OCC(CC)CCCC` (stereo not given), “inactive”.
Regarding `C/C=C1/CC2C=CC1C2` (stereo not given), the outcome was inactive.
Turning to `CCc1cccc(C)c1N`, the result was inactive.
For `CC(=O)Nc1ccccc1`, the outcome was inactive.
For the compound `CCCCCCCCCCCCOCCO`, the result was inactive.
Consider `FC(F)(F)c1ccc(Cl)c(Cl)c1`, for which the result was inactive.
With `CC1=CCC2CC1C2(C)C` (stereo not given), the result was inactive.
Turning to `CCCCOC(=O)COc1ccc(Cl)cc1Cl`, the outcome was inactive.
The same measure, in the same setting: the result for `Cc1ccc2oc(=O)ccc2c1` reads “inactive”; that for `COc1ccc(Nc2ccccc2)c(C)c1`, “inactive”.
Consider `CCN(CC)CCCC(C)Nc1ccnc2cc(Cl)ccc12` (stereo not given), for which the activation was 0.225% [at 5.23 µM] (inactive) and -0.0196% [at 11.8 µM] (inactive).
With `CSCCC=O`, the result was inactive.
`O=c1[nH]c(=O)n([C@H]2C[C@H](O)[C@@H](CO)O2)cc1Br`: the outcome was inactive.
The same measure, in the same setting: the result for `COCCCOc1ccnc(CS(=O)c2nc3ccccc3[nH]2)c1C` (stereo not given) reads “inactive”; that for `O=S1(=O)CC=CC1`, “inactive”; that for `O=C(O)c1ccccc1C(c1ccc(O)cc1)c1ccc(O)cc1`, “inactive”.
Consider `Cc1ccc(N(C)C)cc1`, for which the result was inactive.
Same read-out and setting: the result for `CCC(O)OCCCOC` (stereo not given) reads “inactive”; that for `C=C(C)C(=O)Nc1ccc(Cl)c(Cl)c1`, “inactive”.
